# From PubChem BioAssay (NCATS)
# “And” between values parts separate entries of the source, which are not always exact repeats. Identical values can stand only once. Records with an inconclusive call do not appear. The list shows a part of the results. Entries that show only a call come without a potency. The source made the active and inactive calls. Unless noted, the call rests on the fitted dose curve.
# What was measured:
# [1] = qHTS for Inhibitors of the Functional Ribonucleoprotein Complex (vRNP) of Lassa (LASV) Arenavirus: Viability assay - alamar blue signal for LASV Primary Screen (AID 1347083; calls by dose curve; tested in HEK293 reporter line; further: nearly all actives have a fitted effect of over 80% in size; further: potency means the concentration at half of the fitted maximal effect)
# [2] = qHTS for Inhibitors of the Functional Ribonucleoprotein Complex (vRNP) of Lymphocytic Choriomeningitis Arenaviruses (LCMV): Viability assay - alamar blue signal for LCMV Primary Screen (AID 1347085; calls by dose curve; tested in HEK293 reporter line; further: nearly all actives have a fitted effect of over 80% in size; further: potency means the concentration at half of the fitted maximal effect)
# [3] = Primary qHTS for inhibitors of SARS-S pseudo-typed particle cell entry (AID 1479145); further: nearly all actives have a fitted effect of over 45% in size
# [4] = Primary qHTS for Huh7 cytotoxicity: counterscreen for inhibitors of MERS-S pseudotyped particle cell entry (AID 1479147); conditions: outcome: dose series up to 57.1 µM unless noted
# [5] = Primary qHTS for inhibitors of MERS-S pseudo-typed particle cell entry (AID 1479149); further: nearly all actives have a fitted effect of over 60% in size
# [6] = Primary qHTS for Vero E6 cytotoxicity: counterscreen for inhibitors of SARS-S pseudo-typed particle cell entry (AID 1479150); conditions: outcome: dose series up to 57.1 µM unless noted
# [7] = Confirmatory qHTS to identify inhibitors of SARS-CoV-2 cell entry (AID 1645844); further: potency means the concentration at half of the fitted maximal effect; nearly all actives have a fitted effect of over 45% in size
# How it was run: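 HEK293-ACE2 cells were pretreated 1 h with compound, then infected with MLV-based pseudoparticles bearing C-terminally truncated Wuhan-Hu-1 spike for 48 h at 37C; luciferase luminescence normalized to spike PP and bald PP wells.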
# [8] = Cytotoxicity counterscreen for inhibitors of SARS-CoV-2 cell entry (AID 1645845); further: nearly all actives have a fitted effect of over 50% in size; further: potency means the concentration at half of the fitted maximal effect
# How it was run: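 HEK293-ACE2 cells (Expi293F stably expressing human ACE2) seeded overnight, then compound for 1 h plus 48 h at 37C. Viability as ATP content by luminescence; normalized to wells with cells and media-only wells.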
# [9] = VSVG counterscreen qHTS to identify inhibitors of SARS-CoV-2 cell entry (AID 1645847); further: potency means the concentration at half of the fitted maximal effect; nearly all actives have a fitted effect of over 65% in size
# How it was run: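 Luminescence read after 48 h infection at 37 C with VSV-G-pseudotyped MLV particles, following 1 h compound exposure of Expi293F cells stably expressing human ACE2; scaled between bald particle and VSV-G particle wells.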
# [10] = Inducers of the Endoplasmic Reticulum Stress Response (ERSR) in human glioma: Validation (AID 504836; active means well fitted curve in the direction sought with a large enough effect; an effect the other way counts as inactive or inconclusive)
# How it was run: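 Stably transfected U87-MG glioma cells carrying a GRP78-based luciferase sensor; 16 h compound incubation. Luminescence end-point read 10 min after Bright-Glo addition at room temperature.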
# [11] = Primary qHTS to identify inhibitors of SARS-CoV-2 cell entry (AID 1645846); conditions: activity change, negative = inhibition: at 57.1 µM (top of the series) unless noted; further: nearly all actives have a fitted effect of over 45% in size; further: potency means the concentration at half of the fitted maximal effect
# How it was run: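 Entry measured by luciferase signal 48 h after adding SARS-CoV-2-S pseudotyped MLV particles to HEK293-ACE2 cells preincubated 1 h with compounds. Normalisation: bald particles and spike particles.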
# [12] = Validation screen for inhibitors of Lassa infection (AID 463096)
# [13] = molecular target: Peroxisome proliferator-activated receptor delta (Homo sapiens) (UniProt Q03181); experiment: qHTS assay for small molecule agonists of peroxisome proliferator-activated receptor delta signaling (AID 588534)
# Sequence of Peroxisome proliferator-activated receptor delta (Homo sapiens) (Q03181 whole entry, looked up): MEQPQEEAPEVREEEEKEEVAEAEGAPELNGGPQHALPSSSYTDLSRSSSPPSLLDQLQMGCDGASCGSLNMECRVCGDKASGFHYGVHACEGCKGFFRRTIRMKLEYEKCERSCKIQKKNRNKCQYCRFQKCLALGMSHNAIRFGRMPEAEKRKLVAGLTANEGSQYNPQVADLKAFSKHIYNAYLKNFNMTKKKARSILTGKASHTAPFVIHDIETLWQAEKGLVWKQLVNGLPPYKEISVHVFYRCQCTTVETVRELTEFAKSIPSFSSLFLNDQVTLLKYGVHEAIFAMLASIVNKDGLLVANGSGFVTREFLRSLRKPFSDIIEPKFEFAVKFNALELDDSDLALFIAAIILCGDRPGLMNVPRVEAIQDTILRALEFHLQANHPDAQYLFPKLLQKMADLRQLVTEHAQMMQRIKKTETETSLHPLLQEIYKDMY
# How it was run: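 Cell-based beta-lactamase reporter assay run in agonist mode: cells seeded and incubated 5 hrs at 37 C, compounds added and incubated 18 hrs at 37 C. CCF4 dye fluorescence read after 2 hrs at RT; EC50 and efficacy from Hill fits.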
# [14] = molecular target: DNA polymerase eta (Homo sapiens) (UniProt Q9Y253); experiment: qHTS for Inhibitors of Polymerase Eta: Confirmatory Assay for Cherry-picked Compounds (AID 720502; active means well fitted curve in the direction sought with a large enough effect; an effect the other way counts as inactive or inconclusive; further: potency means the concentration at half of the fitted maximal effect); conditions: Pol eta primer extension, TAMRA/BHQ fluorescence, 10 min
# Sequence of DNA polymerase eta (Homo sapiens) (Q9Y253 whole entry, looked up): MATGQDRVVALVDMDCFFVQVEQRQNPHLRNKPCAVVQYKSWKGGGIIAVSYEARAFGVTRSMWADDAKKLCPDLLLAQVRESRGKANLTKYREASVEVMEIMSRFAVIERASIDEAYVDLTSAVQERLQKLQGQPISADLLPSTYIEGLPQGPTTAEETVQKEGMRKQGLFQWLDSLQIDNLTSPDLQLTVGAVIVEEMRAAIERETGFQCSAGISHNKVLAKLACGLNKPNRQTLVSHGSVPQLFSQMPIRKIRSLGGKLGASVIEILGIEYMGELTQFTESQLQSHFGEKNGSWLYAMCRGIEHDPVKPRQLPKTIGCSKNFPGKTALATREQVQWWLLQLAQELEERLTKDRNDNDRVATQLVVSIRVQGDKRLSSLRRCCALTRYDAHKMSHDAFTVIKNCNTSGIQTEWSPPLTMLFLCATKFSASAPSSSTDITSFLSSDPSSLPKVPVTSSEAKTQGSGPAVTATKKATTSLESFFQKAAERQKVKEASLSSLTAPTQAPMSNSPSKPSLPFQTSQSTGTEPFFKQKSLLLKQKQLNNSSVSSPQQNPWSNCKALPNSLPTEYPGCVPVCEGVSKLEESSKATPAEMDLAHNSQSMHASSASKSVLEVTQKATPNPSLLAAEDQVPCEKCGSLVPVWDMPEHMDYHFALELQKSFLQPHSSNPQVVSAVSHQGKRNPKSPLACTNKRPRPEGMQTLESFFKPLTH
# How it was run: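 Readout: TAMRA dequenching, ex 525/em 598 nm, read at 0 and 10 min. Enzyme: 10 nM human Pol eta, preincubated with compound 15 min RT. Substrate: 50 nM final annealed primer/reporter/template duplex.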
# [15] = qHTS profiling of the MIPE4 collection as inhibitors of Plasmodium falciparum (3D7) proliferation (AID 743344; call rule not given here); conditions: P. falciparum 3D7 in erythrocytes, SYBR Green DNA fluorescence, 72 h; at 28.5 µM (top of the series) unless noted
# How it was run: (§1)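 Erythrocytes infected with P. falciparum (0.3% parasitemia, 2.5% hematocrit) incubated with compounds 72 h at 37 C, 5% CO2. Lysis with saponin/Triton buffer containing SYBR Green I, overnight at room temperature in the dark; DNA fluorescence (485/535 nm) normalised to 0.29 uM artemisinin and DMSO.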
# [16] = qHTS profiling of the MIPE4 collection as inhibitors of Plasmodium falciparum (HB3) proliferation (AID 743347; call rule not given here); conditions: P. falciparum HB3 in erythrocytes, SYBR Green DNA, 72 h; at 28.5 µM (top of the series) unless noted
# How it was run: as §1
# [17] = Confirmatory qHTS for VERO E6 Cytotoxicity Assay: Counterscreen for SARS-CoV-2 CPE Assay (AID 1508605); further: potency means the concentration at half of the fitted maximal effect; nearly all actives have a fitted effect of over 60% in size
# [18] = molecular target: Nucleoprotein (Lymphocytic choriomeningitis virus (strain Armstrong)) (UniProt P09992); experiment: qHTS for Inhibitors of the Functional Ribonucleoprotein Complex (vRNP) of Lymphocytic Choriomeningitis Arenaviruses (LCMV): LCMV Primary Screen - GLuc reporter signal (AID 1347086); further: nearly all actives have a fitted effect of over 70% in size; further: potency means the concentration at half of the fitted maximal effect
# Sequence of Nucleoprotein (Lymphocytic choriomeningitis virus (strain Armstrong)) (P09992 whole entry, looked up): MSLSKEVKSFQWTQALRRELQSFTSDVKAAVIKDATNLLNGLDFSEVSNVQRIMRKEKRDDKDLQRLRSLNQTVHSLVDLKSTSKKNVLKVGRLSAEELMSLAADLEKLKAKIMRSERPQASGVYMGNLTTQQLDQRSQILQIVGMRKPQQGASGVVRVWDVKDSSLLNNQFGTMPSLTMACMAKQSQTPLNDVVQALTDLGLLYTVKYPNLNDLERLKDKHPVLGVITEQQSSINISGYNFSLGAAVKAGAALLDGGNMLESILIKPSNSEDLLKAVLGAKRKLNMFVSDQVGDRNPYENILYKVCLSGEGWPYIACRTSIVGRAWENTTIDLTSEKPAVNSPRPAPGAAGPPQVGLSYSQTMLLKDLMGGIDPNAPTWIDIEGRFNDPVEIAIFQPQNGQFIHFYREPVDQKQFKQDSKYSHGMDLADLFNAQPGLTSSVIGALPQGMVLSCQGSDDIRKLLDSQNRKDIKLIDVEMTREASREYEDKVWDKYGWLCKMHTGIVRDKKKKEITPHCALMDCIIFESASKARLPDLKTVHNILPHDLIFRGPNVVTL
# [19] = molecular target: Alpha-galactosidase (Coffea arabica) (UniProt Q42656); experiment: Counterscreen for Glucocerebrosidase Inhibitors: qHTS Assay for Coffee Bean alpha-Galactosidase at pH 4.5 (AID 957; active means well fitted curve in the direction sought with a large enough effect; an effect the other way counts as inactive or inconclusive)
# Sequence of Alpha-galactosidase (Coffea arabica) (Q42656 whole entry, looked up): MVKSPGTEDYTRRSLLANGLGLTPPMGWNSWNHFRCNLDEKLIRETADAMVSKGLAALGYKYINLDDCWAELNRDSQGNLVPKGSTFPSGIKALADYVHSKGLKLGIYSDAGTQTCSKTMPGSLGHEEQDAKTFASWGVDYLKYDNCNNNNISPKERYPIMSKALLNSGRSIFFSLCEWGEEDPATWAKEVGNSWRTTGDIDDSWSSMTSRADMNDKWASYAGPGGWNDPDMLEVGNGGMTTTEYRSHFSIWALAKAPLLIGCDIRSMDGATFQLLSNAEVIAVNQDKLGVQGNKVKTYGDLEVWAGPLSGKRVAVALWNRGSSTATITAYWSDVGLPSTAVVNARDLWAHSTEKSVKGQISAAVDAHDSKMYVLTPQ
# How it was run: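 Green coffee bean enzyme (2 nM final) was incubated with compounds (0.7 nM to 77 uM) and 4-methylumbelliferyl alpha-D-galactopyranoside (80 uM final) in 50 mM citric acid, 0.005% Tween-20, pH 4.5, 20 min at room temperature; AC50 from Hill fits.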
# [20] = molecular target: Alpha-galactosidase (Coffea arabica) (UniProt Q42656); experiment: Counterscreen for Glucocerebrosidase Inhibitors: qHTS Assay for Coffee Bean alpha-Galactosidase at pH 5.9 (AID 998; active means well fitted curve in the direction sought with a large enough effect; an effect the other way counts as inactive or inconclusive)
# How it was run: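 Green coffee bean enzyme (2 nM) with 4-methylumbelliferyl alpha-D-galactopyranoside (80 uM) in 50 mM citric acid, 0.005% Tween-20, pH 5.9, 20 min at room temperature; compounds 0.7 nM–77 uM. Stopped at pH 10, fluorescence Ex365/Em440; Hill-fit AC50.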
smiles,measurement,setting,value
CC[C@]1(O)C[C@H]2CN(CCC3=c4ccccc4=N[C]3[C@@](C(=O)OC)(c3cc4c(cc3OC)N(C)[C@H]3[C@@](O)(C(N)=O)[C@H](O)[C@]5(CC)C=CCN6CC[C@]43[C@@H]65)C2)C1,Potency,[1],38.5 nM (active)
same,Potency,[2],10.9 nM (active)
same,Potency,[3],inactive
same,outcome,[4],inactive
same,Potency,[5],inactive
same,outcome,[6],inactive
same,Potency,[7],76.4 nM (active)
same,Potency,[8],inactive
same,Potency,[9],30.4 nM (active)
CC(C)Oc1ccc(C(=O)N[C@H](CNC(=O)CN(C)C)Cc2ccc(-c3cn4cccc([C@H](C)O)c4n3)cc2)cc1Cl,Potency,[1],1930 nM (active)
same,Potency,[2],968 nM (active)
same,Potency,[8],inactive
CC[n+]1c(/C=C/C=C2/N(C)c3ccccc3C2(C)C)sc2ccccc21,outcome,[10],inactive
same,Potency,[1],1580 nM (active)
same,Potency,[2],708 nM (active)
N#Cc1c(NC(=O)c2cccc3ccccc23)sc2c1CCCC2,Potency,[1],769 nM (active)
same,Potency,[2],1090 nM (active)
same,Potency,[7],1080 nM (active)
same,"activity change, negative = inhibition",[11],-63.8%
same,Potency,[9],764 nM (active)
O=C(Nc1cn[nH]c1-c1nc2ccc(CN3CCOCC3)cc2[nH]1)NC1CC1,Potency,[1],7690 nM (active)
same,Potency,[2],1930 nM (active)
same,Potency,[8],15.8 µM (active)
same,"activity change, negative = inhibition",[11],-95.5%
CN(C)Cc1c(C(=O)NCCOc2ccc(C(=O)NO)cc2)oc2ccccc12,Potency,[1],2430 nM (active)
same,Potency,[2],1370 nM (active)
same,Potency,[11],inactive
CNC(=O)c1ccccc1Nc1nc(Nc2ccc(N3CCOCC3)cc2OC)ncc1Cl,Potency,[1],4850 nM (active)
same,Potency,[2],2730 nM (active)
same,Potency,[8],inactive
O=C(c1ccc(OCCCc2cnc[nH]2)cc1)C1CC1,outcome,[10],inactive
same,Potency,[1],inactive
same,Potency,[2],inactive
CN1CCN2c3ccccc3Cc3ccccc3C2C1 (configuration not stated),Potency,[12],inactive
same,outcome,[10],inactive
same,Potency,[1],inactive
same,Potency,[2],inactive
same,outcome,[4],inactive
same,Potency,[5],inactive
same,outcome,[6],inactive
same,Potency,[8],inactive
CCCCCCN(CCCCCC)C(=O)Cc1c(-c2ccc(F)cc2)[nH]c2ccccc12,outcome,[10],inactive
C[C@]12CC[C@@H]3c4ccc(O)cc4CC[C@H]3[C@H]1CC[C@H]2O,Potency,[13],inactive
C[C@@H]1C[C@@H]2O[C@H]2/C=C\C=C\C(=O)Cc2c(Cl)c(O)cc(O)c2C(=O)O1,Potency,[14],26900 nM (active)
NC(=O)c1ncn([C@@H]2O[C@H](CO)[C@@H](O)[C@@H]2O)n1,"parasite growth, % of DMSO control",[15],91.7%
same,"growth, % of control",[16],53.5%
CN(C)CCOc1ccc(C(=C(CCCl)c2ccccc2)c2ccccc2)cc1,"parasite growth, % of DMSO control",[15],67.8%
O=C1NC(=O)c2cc(Nc3ccccc3)c(Nc3ccccc3)cc21,Potency,[17],11200 nM (active)
Cc1c(NC(=O)OC[C@@H]2COCCN2)cn2ncnc(Nc3ccc4c(cnn4Cc4cccc(F)c4)c3)c12,Potency,[17],11200 nM (active)
Cc1cc(C(=O)N2CCN(c3cccc(Cl)c3)CC2)n(-c2ccccc2)n1,Potency,[7],6810 nM (active)
same,Potency,[9],3410 nM (active)
COc1ccc(S(=O)(=O)Nc2cccnc2Nc2ccc(O)cc2)cc1,Potency,[7],1210 nM (active)
same,Potency,[9],541 nM (active)
CO[C@@H]1[C@@H](OC2OC(C)C(OC3CC(C)(O)C(OC(=O)CC(C)C)C(C)O3)C(N(C)C)C2O)[C@@H](CC=O)C[C@@H](C)C(=O)/C=C\C2O[C@H]2C[C@@H](C)OC(=O)C[C@H]1OC(C)=O (some centres not stated),Potency,[2],inactive
same,Potency,[18],inactive
same,outcome,[4],inactive
same,Potency,[5],inactive
same,outcome,[6],inactive
same,Potency,[7],15.2 nM (active)
same,Potency,[11],28200 nM (active)
same,Potency,[9],17100 nM (active)
CCCCCC(=O)N[C@@H](c1ccccc1)[C@@H](O)C(=O)O[C@H]1C[C@@]2(O)[C@@H](OC(=O)c3ccccc3)C3[C@](C)(C(=O)[C@H](OC(C)=O)C(=C1C)C2(C)C)[C@@H](O)C[C@H]1OC[C@@]31OC(C)=O (some centres not stated),Potency,[2],inactive
same,Potency,[18],inactive
COc1c(O)c(=O)n2c3ccccc3c3ccnc1c32,Potency,[18],inactive
CC(C)(C)c1nc2c3cc[nH]c(=O)c3c3cc(F)ccc3c2[nH]1,Potency,[2],inactive
same,Potency,[18],inactive
same,Potency,[7],1710 nM (active)
COc1c(O)c2c(=O)cc(OC)c3c4c(OC)cc(=O)c5c(O)c(OC)c6c(c(c1C[C@@](C)(O)[C@H]6C(C)=O)c23)c54,Potency,[2],inactive
CCN(CC)CCOc1ccc(C(=C(Cl)c2ccccc2)c2ccccc2)cc1,Potency,[18],inactive
CC(=O)OC[C@@H]1O[C@@H](n2ccc(=O)[nH]c2=O)[C@H](OC(C)=O)[C@H]1OC(C)=O,Potency,[2],4850 nM (active)
same,Potency,[18],7690 nM (active)
same,Potency,[3],inactive
same,outcome,[4],inactive
same,Potency,[5],inactive
same,outcome,[6],inactive
same,Potency,[8],inactive
same,"activity change, negative = inhibition",[11],-39.7%
CC(=O)O[C@H]1[C@H]2O[C@]23[C@@H]2CC[C@]4(O)C[C@@H](O)CC[C@]4(C)C2CC[C@]3(C)[C@H]1c1ccc(=O)oc1 (some centres not stated),Potency,[18],316 nM (active)
O=C1Cc2c([nH]c3ccc(Br)cc23)-c2ccccc2N1,outcome,[19],inactive
same,outcome,[20],inactive
same,outcome,[10],inactive
same,Potency,[2],inactive
same,Potency,[18],inactive
CC=CC[C@@H](C)C(=O)[C@H]1C(=O)N[C@@H](C(C)C)C(=O)N(C)CC(=O)N(C)[C@@H](CC(C)C)C(=O)N[C@@H](C(C)C)C(=O)N(C)[C@@H](CC(C)C)C(=O)N[C@@H](C)C(=O)N[C@H](C)C(=O)N(C)[C@@H](CC(C)C)C(=O)N(C)[C@@H](CC(C)C)C(=O)N(C)[C@@H](C(C)C)C(=O)N1C,Potency,[2],inactive
Cc1ccc(O)c(N=Nc2ccccc2)n1,outcome,[19],inactive
same,outcome,[20],inactive
same,outcome,[10],inactive
same,Potency,[2],inactive
same,Potency,[18],inactive
COc1ccc(C(=O)/C=C/c2ccc(OC)cc2OC)c(O)c1,Potency,[2],inactive
same,Potency,[18],inactive
COC1CC2C=C(C)C=CC=CC(=O)NC(c3ccccc3)CC=CCCC(O)CC(=O)C2=C1O (configuration not stated),Potency,[2],inactive
same,Potency,[18],inactive
COc1ccc(CCOC2OC(CO)C(OC(=O)/C=C/c3ccc(O)c(OC)c3)C(O[C@H]3O[C@@H](C)[C@H](O)[C@@H](O)[C@H]3O)C2O)cc1O (some centres not stated),Potency,[2],inactive
same,Potency,[18],inactive
CCCCCCCCc1ccc(CCC(N)(CO)CO)cc1,Potency,[2],inactive
same,Potency,[18],inactive
same,Potency,[8],7.08 µM (active) and 25.1 µM (active)
same,Potency,[11],8910 nM (active)
CC(=O)O[C@@H]1[C@@H](O)C2OC3C=C(C)C(=O)[C@@H](O)[C@]3(CO)C1(C)C21CO1 (some centres not stated),Potency,[2],316 nM (active)
Cc1ccc(S(=O)(=O)/C=C/C#N)cc1,outcome,[10],inactive
same,Potency,[2],inactive
CCCC(=O)OCCC(C)C,Potency,[2],inactive
same,Potency,[18],inactive
CCC[C@H](N[C@@H](C)C(=O)N1[C@@H]2CCCC[C@H]2C[C@H]1C(=O)O)C(=O)OCC,Potency,[2],inactive
same,Potency,[8],inactive
same,"activity change, negative = inhibition",[11],1.44%
